High-throughput results: PubChem, National Center for Advancing Translational Sciences (NCATS)
NPSR antagonist: neuropeptide S receptor (human) antagonism, cAMP; CHO-NPSR cells, cAMP TR-FRET, antagonist mode; Potency, µM (top dose mostly 38.3 µM), for inactives: at the top dose activity change, negative = inhibition, actives largely listed as inhibitors; 220,000 compounds, 1% hits; note: potency is the fitted concentration of half-maximal effect; % is set by controls: 0 for no effect and ±100 for the full control effect; nearly all actives have a fitted effect of over 50% in size
Target sequence (Q6W5P4 whole entry, looked up): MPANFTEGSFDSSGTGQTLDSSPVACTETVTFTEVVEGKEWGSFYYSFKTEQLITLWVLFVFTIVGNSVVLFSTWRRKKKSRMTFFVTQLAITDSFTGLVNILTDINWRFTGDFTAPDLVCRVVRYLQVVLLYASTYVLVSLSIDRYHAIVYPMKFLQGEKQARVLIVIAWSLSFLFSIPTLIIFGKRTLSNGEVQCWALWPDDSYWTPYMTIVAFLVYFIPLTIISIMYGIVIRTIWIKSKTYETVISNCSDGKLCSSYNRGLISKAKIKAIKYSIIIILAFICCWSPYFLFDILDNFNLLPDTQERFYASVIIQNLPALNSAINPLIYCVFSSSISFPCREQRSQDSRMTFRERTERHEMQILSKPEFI
PNC assembly inh: blocks assembly of the perinucleolar compartment | AID 2417 | 140,000 compounds, 3.1% hits | PC3M PTB-GFP, PNC prevalence imaging, 16 h; stronger effect = lower value | activity change (PNC), negative = inhibition, % at 10 µM;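 active = readout at or below -70, meaning at least 70% loss of cells showing the perinucleolar compartment, a nuclear body marking cancer cells; inconclusive = readout between -30 and a set limit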;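 note: plate controls were DMSO wells for no effect and camptothecin positive control wells for full effect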
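PC3M cells stably expressing PTB-GFP, 750–1000 cells/well, treated 16 h at 37 °C with compound (23 nl of library stock), in duplicate. After paraformaldehyde fixation and Hoechst stain, imaged at 20x; PNC prevalence scored by image analysis.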
IMPase Li cell: membrane-permeable IMPase blocker, potentiated with lithium; CHO-M1 cells, IP1 TR-FRET (IP-One), carbachol + lithium; Potency, µM (top dose mostly 59.4 µM), for inactives: at the highest dose activity, negative = IMPase inhibition, hits mostly inhibitors; 210,000 compounds, 0.35% hits; AID 1457;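 note: IP1 builds up when IMPase is blocked and the TR-FRET signal falls; potency is the fitted concentration of half-maximal effect; plate controls were basal vehicle for no effect and high inhibitor control for full effect; nearly all actives have a fitted effect of over 50% in size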
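CHO cells stably expressing M1 receptor (2000/well, cultured 16–30 h) treated 30 min at 37C with compound plus low lithium. Cytosolic IP1 by TR-FRET (665/620 ratio and 620 channel) after 10 min lysis; AC50 by Hill fit.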
HttQ103 aggreg: inhibitors of mutant huntingtin aggregate formation in PC12 cells | Potency, µM (top dose mostly 46.1 µM), for the others: top-dose activity change, negative = inhibition, hits mostly inhibitors | AID 1688 | 220,000 compounds, 1.1% hits | PC12 HttQ103-GFP aggregates, Acumen cytometry, 40 h; note: potency is the fitted concentration of half-maximal effect; % is set by controls: 0 for no effect and ±100 for the full control effect; nearly all actives have a fitted effect of over 60% in size
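PC12 cells stably carrying ecdysone-inducible HTT exon 1 Q103–GFP were induced with tebufenozide (100 nM final) and treated with library compounds in titration. GFP aggregates in lysates were counted by laser scanning cytometry.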
IMPase cell inh: IMPase inhibition in cells; CHO-M1 cells, IP1 accumulation, HTRF TR-FRET ratio; inhibition (IP1 accumulation), % at 46.1 µM; 120,000 tested, under 10 active; active = well fitted curve in the direction sought with a large enough effect in the signal ratio, not every such curve was filed as active; inconclusive = small, poorly fitted or top-dose-only effect, or a change in a side signal; inactive = no such curve, though single readings can be large or run the other way; the % refers to the signal ratio;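 note: cells stimulated with carbachol in lithium chloride buffer; plate controls were DMSO basal wells for no effect and reference inhibitor wells for full effect; higher means more IMPase inhibition seen as more IP1 and lower FRET ratio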
Target sequence (P97697 whole entry, looked up): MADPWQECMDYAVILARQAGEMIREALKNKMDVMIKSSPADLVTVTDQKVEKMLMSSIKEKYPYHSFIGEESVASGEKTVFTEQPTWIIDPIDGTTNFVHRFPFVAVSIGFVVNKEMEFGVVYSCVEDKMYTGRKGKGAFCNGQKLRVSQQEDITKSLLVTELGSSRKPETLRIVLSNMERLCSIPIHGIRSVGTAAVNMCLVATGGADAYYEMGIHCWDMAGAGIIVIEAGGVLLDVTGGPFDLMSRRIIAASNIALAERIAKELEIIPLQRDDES
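The IP-One HTRF competitive assay in carbachol-stimulated CHO-M1 cells quantifies cellular IP1. Compounds spanned up to 46 uM final, and activity is expressed as AC50 from concentration-response fits of the ratio and donor data.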
HTT ATP protect: protects HTT-Q103 PC12 cells, measured by ATP | PC12 HTT-Q103 induced, cytoprotection, ATP luminescence, 40 h | Potency, µM (doses to about 56.4 µM), inactives show cytoprotection (ATP increase), usual class: activators | 230,000 compounds, 0.14% hits; note: potency is the fitted concentration of half-maximal effect; % of control where 0% means no effect; nearly all actives have a fitted effect of over 45% in size
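PC12 cells with ecdysone-inducible HTT exon 1 Q103-GFP, induced with 100 nM tebufenozide and co-treated with library compounds in a dose series (1536-well, 1500 cells/well). Cytoprotection read as ATP content by ATPlite luminescence.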
Numbers without * were called inactive; u = inconclusive; x = not tested or not shown; [ ] = remark or other dose. Rows were chosen to be rich in hits. Some 3.4% of all compounds tested hit in one or more screens of this group. Unless noted, calls come from the whole dose curve; as a rule, active = well fitted curve in the direction sought with a large enough effect; inconclusive = small, poorly fitted or top-dose-only effect, or another doubt; inactive = no such curve, though single readings can be large; an effect the other way counts as inactive or inconclusive.

SMILES	NPSR antagonist	PNC assembly inh	IMPase Li cell	HttQ103 aggreg	IMPase cell inh	HTT ATP protect
O=C(CCn1c(=O)sc2ccccc21)NCc1ccc2c(c1)OCO2	-1%	-119*	17%	21%	6	-23%[10 µM]
OCc1ccc(O)c2ncccc12	2%[46.1 µM]	79	4%[38.3 µM]	10µM*	1	-62%
O=C(Oc1cc2oc(=O)cc(-c3ccccc3)c2cc1Cl)C1CCCCC1	1%[46.1 µM]	-7	-40%[38.3 µM]	7.1µM*	-7	-27%
Cc1nn(-c2ccccc2)c(N)c1Sc1ccccc1[N+](=O)[O-]	-11%	-5	2%	3.5µM*	-3	2%[10 µM]
COc1cccc(C(=O)NCC2OCCc3ccccc32)c1 (stereo not drawn)	x	x	x	x	6	x
Cn1c(=O)cc(SCC(=O)N2CCCC2)c2ccccc21	-20%[46.1 µM]	-89*	15%[38.3 µM]	-21%	-5	-23%
CCOC(=O)c1cc(NC(=O)c2ccc(OC)cc2)c(=O)n2c1oc1ccc(Cl)cc12	x	x	x	x	-11	x
Cc1ccccc1NC(=S)NCc1ccccc1	1%	u	4%	u	x	5.6µM*
Cc1ccc(S(=O)(=O)Nc2ccccc2/C=N/c2nc3ccccc3n2C(C)C)cc1	-25%	-92*	-1%	u	-6	-8%[10 µM]
S=C(Nc1cccc(Cl)c1)N1CCN(Cc2ccccc2)CC1	-14%	-80*	4%	1%	x	20%[10 µM]
CSc1nc(N(C)NC(=O)c2ccc(Cl)cc2)c2ccccc2n1	u	-97*	1%	-20%	14	-77%[10 µM]
Cn1nnc(NC(=O)c2ccccc2)n1	11%[46.1 µM]	-95*	-1%	-1%	-9[0.369 µM]	8%[10 µM]
CCOC(=O)c1c(C)nc(C)c(C(=O)OCC)c1-c1ccccc1	u	1	-9%[38.3 µM]	-16%	-23	-22%
CC(C)c1nc(SCC(=O)NCc2ccc3c(c2)OCO3)c2c(=O)n(C)c(=O)n(C)c2n1	x	x	x	x	x	-2%
O=C(c1cc(COc2c(F)cccc2F)on1)N1CCC(c2ccccc2F)C1 (stereo not drawn)	43%	x	18%	-25%[9.22 µM]	x	-6%[10 µM]
CN(C)Cc1ccccc1-c1cc(N(C)C)ncn1	x	x	-2%	x	x	12%
CC(C)(C)NC[C@@H](O)COc1nsnc1N1CCOCC1	x	x	8%	x	x	u
CCOC(=O)N1CCN(S(=O)(=O)c2ccc(C(=O)Nc3nnc(C)o3)cc2)CC1	2%	18	-11%	u	x	3.5µM*
CC(=O)Nc1ccc(-c2cc(-c3ccc(NC(C)=O)cc3)nc(-c3ccc(NC(C)=O)cc3)n2)cc1	-28%	11	u	15%	x	-13%[10 µM]
COc1ccccc1N1CCN(CCCNc2c(C)c(=O)n(C)c(=O)n2C)CC1	13%[46.1 µM]	x	17%	x	11	18%
c1cc2c3c(c1)ccc1cccc(c13)C2	x	x	-21%	x	x	17%
CC(C)c1ccc(/C=C2\C=C(c3ccc4ccccc4c3)OC2=O)cc1	x	x	-1%	x	x	12%[10 µM]
CCCCCCCCCCCCCCCCCCOC[C@H](COP(=O)([O-])OCC[N+](C)(C)C)OC(C)=O	x	x	-3%	x	x	-18%
Oc1[nH]c2ccccc2c1N=NC(=S)NCC1CCCO1 (stereo not drawn)	-26%	u	-3%	-4%	4	-7%[10 µM]
CCCCOc1ccccc1NC(=O)CC1Sc2ccccc2NC1=O (stereo not drawn)	x	x	x	x	-3	x
SMILES	NPSR antagonist	PNC assembly inh	IMPase Li cell	HttQ103 aggreg	IMPase cell inh	HTT ATP protect
CCN(CC)c1ccc(/C=N/n2c(C)cc(C)cc2=O)cc1	-13%[7.67 µM]	-123*	-12%[38.3 µM]	-11%	7	-13%[10 µM]
CCn1c(-c2ccc(N(C)C)cc2)nc2ccccc21	u	-1	-1%[38.3 µM]	10µM*	10	-97%
Cc1ccc(Cl)cc1N1CCN(C(=O)C2CCN(S(=O)(=O)c3cccnc3)CC2)CC1	u	32	26%[38.3 µM]	11µM*	4	10%
O=C(O)/C=C/C=C/c1ccccc1	x	x	10%	x	x	x
C=CCOc1ccc(Br)cc1CNC(C)(C)C	11%	x	9%	u	x	-36%
c1coc(-c2ncc[nH]2)c1	6%[46.1 µM]	-97*	-7%[38.3 µM]	20%	1	-38%
Cn1cc(/C=N/n2cnc3scc(-c4ccccc4)c3c2=O)c2ccccc21	-13%[46.1 µM]	-113*	7%[38.3 µM]	-19%	7	-107%[0.074 µM]
CC(NC(=S)NCCCN1CCOCC1)C12CC3CC(CC(C3)C1)C2 (stereo not drawn)	-14%	x	-4%	-1%	x	-29%
Cc1c(NC(=O)CSc2ccc(Cl)cc2)cccc1-c1nc2cc(Cl)ccc2o1	-33%	-113*	-15%	7%	x	x
Cc1ccc(NC(=O)C2=C(c3ccccc3)S(=O)(=O)CCS2(=O)=O)cc1	10µM*	x	19%	5µM*	x	-133%
O=C1NCCCc2c1oc1ccc(O)cc21	-16%[46.1 µM]	-5	-3%[38.3 µM]	22µM*	-4	-35%
N#Cc1cnc(SCCc2ccccc2)nc1N	-15%[46.1 µM]	-83*	7%[38.3 µM]	3%	-2	12%[1.9 µM]
Cc1cc(C)c2c(c1)NC(c1cc3c(cc1Br)OCO3)C1CC=CC21 (stereo not drawn)	-26%	-1	-3%	2%	1	5%[1.9 µM]
O=C1NC(=S)S/C1=C/c1ccc(N2CCOCC2)o1	13µM*	-14	-10%	-31%	x	x
Cc1ccccc1C(=O)NNC(=O)C(=O)N1CCCCC1	7%	3	-2%	-6%	x	u
CCCCN(CC)CCCNC(=S)Nc1ccc2nc(N3CCN(C)CC3)cc(C)c2c1	-1%	x	9%	28µM*	x	-9%
C1=CC2CC1CC2CN1CCN(c2ccccc2)CC1 (stereo not drawn)	-10%[46.1 µM]	-81*	45%[38.3 µM]	-2%	4	6%
O=C(O)c1cc(C(=O)O)c(-c2ccccc2)c(C(=O)O)c1	0%[46.1 µM]	-26	-1%[38.3 µM]	7%	-1	-8%
NS(=O)(=O)c1ccc(CCNC(=O)NC2(C(F)(F)F)Oc3ccccc3O2)cc1	-17%[46.1 µM]	-100*	14%	u	3	-38%[10 µM]
CCN1CCN(CCNC(=O)C2CCCN(Cc3nc(-c4cccc(Cl)c4)oc3C)C2)CC1 (stereo not drawn)	8%[46.1 µM]	-15	4%[38.3 µM]	u	3	-34%
COc1cccc(COc2cc3ccccc3nc2C)c1	-18%[46.1 µM]	-5	19%[38.3 µM]	1.8µM*	13	-29%
O=C(c1ccccc1)c1c2c(cc3sc4ccccc4[n+]13)-c1cccc3cccc-2c13	10µM*	-14	30%	7.9µM*	x	x
